The whole screen tested about 2,400 compounds, of which about 750 (31%) were called active. The list shows a part of the results. Values without a mark were called inactive.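 Rule for the calls: active = median signal gain over dofetilide-blocked control wells reaching their mean plus 3 SD, so readout 1 at least 0; inactive = the rest.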
The molecules below were run against Voltage-gated inwardly rectifying potassium channel KCNH2 (Homo sapiens) (UniProt Q12809) (assay: modulators restoring hERG flux under dofetilide – cell-based, thallium flux, duplicate retest, dofetilide IC70, confirmation (AID 1835)). Details: hERG cell line, FluxOR thallium flux, dofetilide-blocked; at 10 µM; hits give high values.
Chain of Voltage-gated inwardly rectifying potassium channel KCNH2 (Homo sapiens) (Q12809 whole entry, looked up): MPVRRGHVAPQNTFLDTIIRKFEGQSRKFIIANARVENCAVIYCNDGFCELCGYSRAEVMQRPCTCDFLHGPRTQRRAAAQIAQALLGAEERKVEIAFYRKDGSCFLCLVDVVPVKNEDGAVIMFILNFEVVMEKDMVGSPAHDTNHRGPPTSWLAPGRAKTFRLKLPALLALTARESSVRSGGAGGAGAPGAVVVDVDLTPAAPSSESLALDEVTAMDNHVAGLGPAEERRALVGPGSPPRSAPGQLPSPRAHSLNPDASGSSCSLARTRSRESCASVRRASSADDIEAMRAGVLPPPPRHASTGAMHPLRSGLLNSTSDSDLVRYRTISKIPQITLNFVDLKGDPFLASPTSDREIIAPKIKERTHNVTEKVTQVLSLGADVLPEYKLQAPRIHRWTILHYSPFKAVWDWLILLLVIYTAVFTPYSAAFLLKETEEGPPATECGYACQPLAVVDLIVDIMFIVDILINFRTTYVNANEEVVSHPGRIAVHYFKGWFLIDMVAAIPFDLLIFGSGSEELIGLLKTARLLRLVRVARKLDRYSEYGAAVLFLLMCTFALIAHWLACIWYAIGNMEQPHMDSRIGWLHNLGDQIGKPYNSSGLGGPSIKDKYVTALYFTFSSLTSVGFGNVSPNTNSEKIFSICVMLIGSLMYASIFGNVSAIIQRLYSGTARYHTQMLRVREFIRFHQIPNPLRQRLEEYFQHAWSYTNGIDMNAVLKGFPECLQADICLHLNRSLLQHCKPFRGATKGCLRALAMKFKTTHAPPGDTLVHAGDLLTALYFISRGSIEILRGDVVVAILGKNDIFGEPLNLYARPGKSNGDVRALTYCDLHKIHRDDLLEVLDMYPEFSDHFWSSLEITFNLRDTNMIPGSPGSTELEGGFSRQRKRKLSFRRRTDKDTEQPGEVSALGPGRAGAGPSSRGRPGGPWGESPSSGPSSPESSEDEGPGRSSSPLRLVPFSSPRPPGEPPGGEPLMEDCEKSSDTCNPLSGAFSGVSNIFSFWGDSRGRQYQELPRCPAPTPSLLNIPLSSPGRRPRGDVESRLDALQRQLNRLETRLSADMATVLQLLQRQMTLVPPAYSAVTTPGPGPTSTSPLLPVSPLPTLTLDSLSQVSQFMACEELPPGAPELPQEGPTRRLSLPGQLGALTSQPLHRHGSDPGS
CCC(C)c1ccccc1NC(=O)c1[nH]c(C)c(C(C)=O)c1C (stereo not drawn) was tested, and the activity increase over dofetilide control, less the hit threshold was -12%.
C=CCn1c(=S)[nH]c2scc(-c3cccs3)c2c1=O was tested, and the activity increase over dofetilide control, less the hit threshold was 90% (active).
With COC(=O)c1sccc1NC(=O)CSc1ccccc1NS(=O)(=O)c1cc(Cl)ccc1Cl the activity increase over dofetilide control, less the hit threshold was -3%.
O=C(NNC(=O)c1ccc(Cl)cc1Cl)c1cnccn1 gave an activity increase over dofetilide control, less the hit threshold of -16%.
With COc1cc(NC(=O)CSc2ncnc3sc4c(c23)CCC(C)C4)c(C(=O)O)cc1OC (stereo not drawn) the activity increase over dofetilide control, less the hit threshold was 94% (active).
In the case of Cc1ccc(C2C(C#N)=C(N)OC3=C2C(=O)CC(C)(C)C3)s1 (stereo not drawn), the activity increase over dofetilide control, less the hit threshold was -4%.
Work on Nn1c(SCC(=O)Nc2ccc(OC(F)F)cc2)nnc1-c1ccco1 yielded an activity increase over dofetilide control, less the hit threshold of -12%.
Molecule CCOc1cc(Br)c(C(=O)O)cc1OC has an activity increase over dofetilide control, less the hit threshold of -17%.
In the case of O=C(NC(=S)Nc1nc(-c2ccc([N+](=O)[O-])cc2)cs1)c1ccco1, the activity increase over dofetilide control, less the hit threshold was 16% (active).
In the case of CC(=O)c1c(C)[nH]c(-c2ccccc2)nc1=S, the activity increase over dofetilide control, less the hit threshold was -4%.
In the case of CN(c1ccccc1)S(=O)(=O)c1ccc(Cl)c(C(=O)Nc2nn[nH]n2)c1, the activity increase over dofetilide control, less the hit threshold was -4%.
Fc1ccc2nc(Nc3nc4c(F)cc(F)cc4s3)sc2c1 was tested, and the activity increase over dofetilide control, less the hit threshold was 4% (active).
Oc1c(Br)cc(Cl)cc1C=Nc1ccccc1Br was tested, and the activity increase over dofetilide control, less the hit threshold was 9% (active).
For CC(C)CN1C(=O)/C(=C/c2cccs2)NC1=S, the activity increase over dofetilide control, less the hit threshold was 85% (active).
Molecule CC(=O)Nc1ccccc1C(=O)C(=O)Nc1ccc(Cl)cc1 has an activity increase over dofetilide control, less the hit threshold of -3%.
Molecule CCCCNC(=O)CC(NS(=O)(=O)c1ccc(C)cc1)c1ccco1 (stereo not drawn) has an activity increase over dofetilide control, less the hit threshold of -13%.
CC(=O)c1cc(N2CCC(C(=O)O)CC2)ccc1[N+](=O)[O-] showed an activity increase over dofetilide control, less the hit threshold of -22%.
For CNC(=O)CSc1nnc(-c2ccco2)n1-c1ccccc1, the activity increase over dofetilide control, less the hit threshold was -14%.
For CC(C)(C)NC(=O)C(=O)NNC(=O)COc1ccc(Br)cc1, the activity increase over dofetilide control, less the hit threshold was 33% (active).
In the case of O=C(N/C(=C/c1ccc2c(c1)OCO2)C(=O)N1CCOCC1)c1cccs1, the activity increase over dofetilide control, less the hit threshold was -18%.
For CN(CC(=O)Nc1nc2ccccc2s1)S(=O)(=O)c1ccc(Cl)cc1, the activity increase over dofetilide control, less the hit threshold was -17%.
Molecule CCOc1ccc(CCNC(=O)Nc2ccccc2C)cc1OCC has an activity increase over dofetilide control, less the hit threshold of -12%.
Molecule CCCCc1c(O)nc(SCC(=O)N2CCOCC2)[nH]c1=O has an activity increase over dofetilide control, less the hit threshold of -10%.
With Cc1nc(NCc2cccnc2)c2c3c(sc2n1)CC(C)CC3 (stereo not drawn) the activity increase over dofetilide control, less the hit threshold was 55% (active).
With O=C(c1ccccc1)c1nccn1-c1ccc(Cl)nn1 the activity increase over dofetilide control, less the hit threshold was -11%.
In the case of COc1ccc(-n2c(SCc3ccccn3)nc3c(c2=O)SCC3)cc1OC, the activity increase over dofetilide control, less the hit threshold was 3% (active).
Molecule COc1ccc(/C=C/C(=O)NC(=S)NNC(=O)c2cccs2)cc1 has an activity increase over dofetilide control, less the hit threshold of -24%.
C=CCN(c1ccc(C(=O)NC(C)C)cc1)S(C)(=O)=O was tested, and the activity increase over dofetilide control, less the hit threshold was -10%.
